# Reference: PubChem BioAssay AID1159580 (chemical genetic matrix, 2015)
# In all, about 5,500 compounds went through this assay and about 2,000 (36%) were called active. About 18% were inconclusive and are not listed. Some of the results follow. Unmarked numbers belong to inactive results. Rule as the data show it: active = normalized growth mostly below about 0.91 (no sharp cut-off); inconclusive = no clear call, values can overlap the other calls; inactive = mostly above about 0.92.
# Test: chemical genetic growth profiling, strain panel (AID 1159580);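 also: tested at 20 µM; growth read once vehicle control cultures reached saturation at 30 °C; 1 = growth at the plate median or of vehicle wells; lower values mean less growth of the strain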
# Conditions: S. cerevisiae deletion strains, growth OD
# [1] = locus YAR019C, strain CDC15, stronger effect = lower value
# [2] = locus YBL105C, strain PKC1, stronger effect = lower value
# [3] = locus YBR135W, strain CKS1, stronger effect = lower value
# [4] = locus YBR136W, strain MEC1, stronger effect = lower value
# [5] = locus YBR160W, strain CDC28, stronger effect = lower value
# [6] = locus YDL017W, strain CDC7, stronger effect = lower value
# [7] = locus YDL028C, strain MPS1, stronger effect = lower value
# [8] = locus YDL101C, strain DUN1, stronger effect = lower value
# [9] = locus YDL108W, strain KIN28, stronger effect = lower value
# [10] = locus YDL132W, strain cdc53, stronger effect = lower value
# [11] = locus YDL214C, strain PRR2, stronger effect = lower value
# [12] = locus YDR052C, strain DBF4, stronger effect = lower value
# [13] = locus YDR054C, strain cdc34, stronger effect = lower value
# [14] = locus YDR226W, strain ADK1, stronger effect = lower value
# [15] = locus YDR477W, strain SNF1, stronger effect = lower value
# [16] = locus YER123W, strain YCK3, stronger effect = lower value
# [17] = locus YER133W, strain GLC7, stronger effect = lower value
# [18] = locus YFL009W, strain cdc4, stronger effect = lower value
# [19] = locus YFL029C, strain CAK1, stronger effect = lower value
# [20] = locus YFR003C, strain YPI1, stronger effect = lower value
# [21] = locus YFR019W, strain FAB1, stronger effect = lower value
# [22] = locus YFR028C, strain CDC14, stronger effect = lower value
# [23] = locus YGR040W, strain KSS1, stronger effect = lower value
# [24] = locus YGR052W, strain FMP48, stronger effect = lower value
# [25] = locus YGR092W, strain DBF2, stronger effect = lower value
# [26] = locus YHR030C, strain SLT2, stronger effect = lower value
# [27] = locus YHR079C, strain IRE1, stronger effect = lower value
# [28] = locus YHR082C, strain KSP1, stronger effect = lower value
# [29] = locus YHR205W, strain SCH9, stronger effect = lower value
# [30] = locus YIL147C, strain SLN1, stronger effect = lower value
# [31] = locus YJL095W, strain BCK1, stronger effect = lower value
# [32] = locus YJL128C, strain PBS2, stronger effect = lower value
# [33] = locus YJL157C, strain FAR1, stronger effect = lower value
# [34] = locus YJR016C, strain ILV3, stronger effect = lower value
# [35] = locus YJR066W, strain TOR1 (second series), stronger effect = lower value
# [36] = locus YJR066W, strain TOR1, stronger effect = lower value
# [37] = locus YKL048C, strain ELM1, stronger effect = lower value
# [38] = locus YKL067W, strain YNK1, stronger effect = lower value
# [39] = locus YKL101W, strain HSL1, stronger effect = lower value
# [40] = locus YKL193C, strain SDS22, stronger effect = lower value
# [41] = locus YKL203C, strain TOR2, stronger effect = lower value
# [42] = locus YLR113W, strain HOG1, stronger effect = lower value
# [43] = locus YLR133W, strain CKI1, stronger effect = lower value
# [44] = locus YLR403W, strain SFP1, stronger effect = lower value
# [45] = locus YML070W, strain DAK1, stronger effect = lower value
# [46] = locus YMR001C, strain CDC5, stronger effect = lower value
# [47] = locus YMR205C, strain PFK2 (second series), stronger effect = lower value
# [48] = locus YMR277W, strain FCP1, stronger effect = lower value
# [49] = locus YNL006W, strain LST8, stronger effect = lower value
# [50] = locus YNL020C, strain ARK1, stronger effect = lower value
# [51] = locus YNL161W, strain CBK1, stronger effect = lower value
# [52] = locus YNL183C, strain NPR1, stronger effect = lower value
# [53] = locus YNL207W, strain RIO2, stronger effect = lower value
# [54] = locus YNL222W, strain SSU72, stronger effect = lower value
# [55] = locus YNL307C, strain MCK1 (second series), stronger effect = lower value
# [56] = locus YOL078W, strain AVO1, stronger effect = lower value
# [57] = locus YOL136C, strain PFK27, stronger effect = lower value
# [58] = locus YOR061W, strain CKA2, stronger effect = lower value
# [59] = locus YOR119C, strain RIO1, stronger effect = lower value
# [60] = locus YOR231W, strain MKK1, stronger effect = lower value
# [61] = locus YOR329C, strain SCD5, stronger effect = lower value
# [62] = locus YPL031C, strain PHO85, stronger effect = lower value
# [63] = locus YPL153C, strain RAD53, stronger effect = lower value
# [64] = locus YPL204W, strain HRR25, stronger effect = lower value
# [65] = locus YPL209C, strain IPL1, stronger effect = lower value
# [66] = locus YPL256C, strain CLN2, stronger effect = lower value
# [67] = locus YPR025C, strain CCL1, stronger effect = lower value
# [68] = locus YPR106W, strain ISR1, stronger effect = lower value
# [69] = locus YPR111W, strain DBF20, stronger effect = lower value
# [70] = strain NNK1, stronger effect = lower value
# [71] = strain TSCII, stronger effect = lower value
smiles,measurement,setting,value
N#CC1=C(N)C(C#N)(C#N)C2(CCCCC2)C2CCCC=C12 (configuration not stated),normalized growth,[1],0.984
same,normalized growth,[2],0.982
same,normalized growth,[3],0.979
same,normalized growth,[4],0.982
same,normalized growth,[5],0.982
same,normalized growth,[6],0.98
same,normalized growth,[7],0.985
same,normalized growth,[8],0.983
same,normalized growth,[9],0.988
same,normalized growth,[10],0.98
same,normalized growth,[11],0.993
same,normalized growth,[12],0.977
same,normalized growth,[13],0.973
same,normalized growth,[14],0.983
same,normalized growth,[15],0.982
same,normalized growth,[16],0.984
same,normalized growth,[17],0.978
same,normalized growth,[18],0.978
same,normalized growth,[19],0.973
same,normalized growth,[20],0.985
same,normalized growth,[21],0.985
same,normalized growth,[22],0.985
same,normalized growth,[23],0.971
same,normalized growth,[24],1.05
same,normalized growth,[25],0.958
same,normalized growth,[26],0.972
same,normalized growth,[27],0.989
same,normalized growth,[28],0.975
same,normalized growth,[29],0.953
same,normalized growth,[30],0.985
same,normalized growth,[31],0.951
same,normalized growth,[32],0.961
same,normalized growth,[33],0.991
same,normalized growth,[34],0.989
same,normalized growth,[35],0.969
same,normalized growth,[36],0.968
same,normalized growth,[37],0.985
same,normalized growth,[38],1
same,normalized growth,[39],0.98
same,normalized growth,[40],0.981
same,normalized growth,[41],1.02
same,normalized growth,[42],0.959
same,normalized growth,[43],1
same,normalized growth,[44],0.979
same,normalized growth,[45],0.989
same,normalized growth,[46],0.98
same,normalized growth,[47],1
same,normalized growth,[48],0.985
same,normalized growth,[49],0.99
same,normalized growth,[50],0.998
same,normalized growth,[51],0.979
same,normalized growth,[52],0.963
same,normalized growth,[53],0.971
same,normalized growth,[54],0.982
same,normalized growth,[55],0.995
same,normalized growth,[56],0.979
same,normalized growth,[57],0.99
same,normalized growth,[58],1
same,normalized growth,[59],0.995
same,normalized growth,[60],0.973
same,normalized growth,[61],0.979
same,normalized growth,[62],0.978
same,normalized growth,[63],0.96
same,normalized growth,[64],0.971
same,normalized growth,[65],0.988
same,normalized growth,[66],0.965
same,normalized growth,[67],0.98
same,normalized growth,[68],0.986
same,normalized growth,[69],0.987
same,normalized growth,[70],0.985
same,normalized growth,[71],0.979
COc1cc(C(=O)Oc2c(Cl)cc(Cl)cc2C=Nc2cccc(C(F)(F)F)c2)cc(OC)c1OC,normalized growth,[1],0.977
same,normalized growth,[2],0.976
same,normalized growth,[3],0.971
same,normalized growth,[4],0.973
same,normalized growth,[5],0.968
same,normalized growth,[6],0.974
same,normalized growth,[7],0.962
same,normalized growth,[8],0.986
same,normalized growth,[9],0.966
same,normalized growth,[10],0.963
same,normalized growth,[11],0.627 (active)
same,normalized growth,[12],0.983
same,normalized growth,[13],0.959
same,normalized growth,[14],0.965
same,normalized growth,[15],0.589 (active)
same,normalized growth,[16],0.422 (active)
same,normalized growth,[17],0.585 (active)
same,normalized growth,[18],0.957
same,normalized growth,[19],0.978
same,normalized growth,[20],0.972
same,normalized growth,[21],0.702 (active)
same,normalized growth,[22],0.951
same,normalized growth,[23],0.636 (active)
same,normalized growth,[24],0.556 (active)
same,normalized growth,[25],0.308 (active)
same,normalized growth,[26],0.363 (active)
same,normalized growth,[27],0.388 (active)
same,normalized growth,[28],0.484 (active)
same,normalized growth,[29],0.465 (active)
same,normalized growth,[30],0.972
same,normalized growth,[31],0.421 (active)
same,normalized growth,[32],0.917
same,normalized growth,[33],0.617 (active)
same,normalized growth,[34],0.986
same,normalized growth,[35],0.775
same,normalized growth,[36],0.368 (active)
same,normalized growth,[37],0.78 (active)
same,normalized growth,[38],0.605 (active)
same,normalized growth,[39],0.648 (active)
same,normalized growth,[40],0.971
same,normalized growth,[41],0.693 (active)
same,normalized growth,[42],0.488 (active)
same,normalized growth,[43],0.626 (active)
same,normalized growth,[44],0.473 (active)
same,normalized growth,[45],0.583 (active)
same,normalized growth,[46],0.975
same,normalized growth,[47],0.656 (active)
same,normalized growth,[48],0.97
same,normalized growth,[49],0.981
same,normalized growth,[50],0.594 (active)
same,normalized growth,[51],0.977
same,normalized growth,[52],0.497 (active)
same,normalized growth,[53],0.982
same,normalized growth,[54],0.969
same,normalized growth,[55],0.555 (active)
same,normalized growth,[56],0.969
same,normalized growth,[57],0.548 (active)
same,normalized growth,[58],0.576 (active)
same,normalized growth,[59],0.597 (active)
same,normalized growth,[60],0.465 (active)
same,normalized growth,[61],0.978
same,normalized growth,[62],0.574 (active)
same,normalized growth,[63],0.578 (active)
same,normalized growth,[64],0.562 (active)
same,normalized growth,[65],0.976
same,normalized growth,[66],0.443 (active)
same,normalized growth,[67],0.966
same,normalized growth,[68],0.965
same,normalized growth,[69],0.931
same,normalized growth,[70],0.98
same,normalized growth,[71],0.967
